PINK1 modulator – modulators of PINK1 expression | PINK1 immunofluorescence, high-content cytometry, 24 h | Potency, µM (doses to about 76.6 µM), inactives show top-dose activation (PINK1 increase), usual class: activators | 410,000 compounds, 0.2% hits | AID 624263; active means well fitted activation curve with a large enough effect; inconclusive means small, poorly fitted or top-dose-only effect; cell line not stated here; further: potency means the concentration at half of the fitted maximal effect; % of control where 0% means no effect; nearly all actives have a fitted effect of over 65% in size
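Measures PINK1 amount and localization on or inside mitochondria by immunofluorescence. Stable cells get compounds at 5 concentrations for 24 hours before fixation and staining; CCCP controls included.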
Menin-MLL FL inh – displaces fluorescein MLL peptide from human menin; FP activity change, % at 61.4 µM; 290,000 tested, under 10 active; Fluorescence polarization, fluorescein-MLL peptide displacement from menin; active means well fitted curve in the direction sought with a large enough effect in the polarisation, not every such curve was filed as active; inconclusive means small, poorly fitted or top-dose-only effect, or effect the other way, or a change in a side signal; inactive means no such curve, though single readings can be large or run the other way; the % refers to the polarisation; further: % of control where 0% means no effect
Epigenetic reg – regulators of epigenetic silencing causing reporter derepression in mouse cells. 280,000 compounds, 0.2% hits. Potency, µM (highest dose often 53.9 µM), for the others: at the highest dose GFP activation, hits mostly activators. AID 1865. murine LDR cells, GFP reporter derepression, 30 h; active means well fitted activation curve with a large enough effect; inconclusive means small, poorly fitted or top-dose-only effect; further: potency means the concentration at half of the fitted maximal effect; % of control where 0% means no effect; nearly all actives have a fitted effect of over 60% in size
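GFP-positive cell count by laser-scanning cytometry (objects 20–120 um) after 30 h, 37 C compound exposure of murine LDR cells; reporter is CMV-GFP integrated at a silenced locus, inducible by HDAC or DNMT inhibitors.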
ClpP mod – qHTS Assay for Activators of ClpP | ATP-dependent Clp protease proteolytic subunit (Bacillus subtilis (strain 168)), P80244 | purified B. subtilis ClpP, FRET peptide cleavage, 20 min | Potency, µM (highest dose often 57.5 µM), inactives show at the highest dose activity change, negative = active | 340,000 compounds, 1.9% hits | AID 651965, 2013; active means well fitted falling curve with a large enough effect; inconclusive means small, poorly fitted or top-dose-only effect; inactive means no such curve, though single readings can be large or run the other way; further: potency means the concentration at half of the fitted maximal effect; the source files actives as falling curves though it sought activators and does not explain the sign; nearly all actives have a fitted effect of over 65% in size
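Purified B. subtilis ClpP, 10 microg/mL final in Tris/HCl pH8 with KCl, BSA, glycerol and Tween-20, cleaved an Abz/nitrotyrosine-quenched decapeptide. Fluorescence (ex 320, em 430) was read at 0 and 20 min at room temperature. Delta was normalized to 5.8 microM ADEP and DMSO/no-enzyme controls.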
MLL CXXC-DNA inh – inhibitors of human MLL CXXC domain-DNA interaction. Q03164. MLL-CXXC / FITC-HOXA9 DNA fluorescence polarization. Potency, µM (series often up to 115 µM), inactives show top-dose activity change, negative = inhibition, hits mostly inhibitors. 290,000 compounds, 0.037% hits. AID 2662; active means well fitted inhibition curve with a large enough effect in the polarisation, with a control signal flat, not every such curve was filed as active; inconclusive means small, poorly fitted or top-dose-only effect, or effect the other way, or a change in a side signal; inactive means no such curve, though single readings can be large or run the other way; the % refers to the polarisation; further: potency means the concentration at half of the fitted maximal effect
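Steps: dispense CXXC domain solution (7 uM) → pin compounds or unlabeled HOX-A9 DNA control → 5 min ambient → add FLSN-HOX-A9 solution (50 nM) → spin → 30 min ambient → fluorescence polarization. Tris pH 7.5/NaCl/DTT/BSA buffer.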
Menin-MLL TR inh – menin-MLL binding inhibition, Texas Red mutant peptide; Potency, µM (doses to about 61.6 µM), inactives show at the highest dose FP activity change, negative = inhibition, usual class: inhibitors; Menin + Texas Red MLL mutant peptide, fluorescence polarization; 270,000 compounds, 0.23% hits; O00255; active means well fitted inhibition curve with a large enough effect in the polarisation, with a control signal flat, not every such curve was filed as active; inconclusive means small, poorly fitted or top-dose-only effect, or effect the other way, or a change in a side signal; inactive means no such curve, though single readings can be large or run the other way; the % refers to the polarisation; further: potency means the concentration at half of the fitted maximal effect; % of control where 0% means no effect
An asterisk follows results filed as active; ? = inconclusive; . = not tested or not shown; ! = not confirmed by another sample; [ ] = another dose, or the depositor's remark. An excerpt weighted towards active compounds, which were near 1.9% of everything screened.

SMILES	PINK1 modulator	Menin-MLL FL inh	Epigenetic reg	ClpP mod	MLL CXXC-DNA inh	Menin-MLL TR inh
O=C(c1c(Cl)cccc1Cl)N1CCN(c2ccccn2)CC1	5%[38.3 µM]	1	-1%	32µM*	8%	5%
CC1C(=O)N2CCCc3cc(NC(=O)c4ccccc4F)cc1c32 (stereo unspecified)	1%	.	.	?	.	.
N#Cc1nc(Cc2ccccc2)oc1N1CCC(C(N)=O)CC1	-1%	4	-1%	13µM*	8%	8%
O=C(Cn1c(=O)oc2cc(S(=O)(=O)N3CCCC3)ccc21)Nc1ccc(C(F)(F)F)cc1	3%	-1	0%	-21%	13%	25µM*
CCCCN(C)C(=O)CCC(=O)NNc1nc2ccccc2c2nc(C)nn12	3%	0	-1%	25µM*!	-20%	-6%
COc1ccc(Cc2nc3ccccc3n2Cc2ccccc2C)cc1	5%	.	2%	-2%	.	.
COc1ccc(-c2cn3ccc4ccccc4c3n2)cc1	1%	1	-1%	28µM*	-7%	4%
CCCCc1ccc(NC(=O)COC(=O)c2ccccc2OCC(=O)Nc2ccc(Br)cc2)cc1	-1%	.	.	-2%	.	.
CCCCCCc1cc2cc(-c3nnc(-c4ccc(C)cc4)o3)c(=O)oc2cc1O	-1%	.	2.2µM*	1%	.	.
Cc1cc(/C=C(\C#N)c2nc3ccccc3[nH]2)c(C)n1C	7%	?	6%	0%	1%	0%
Clc1ccc(/C=C/c2ccnc3ccccc23)c(Cl)c1	.	.	.	-7%	.	.
CCCc1nc2oc(C(=O)OCC)c(N)c2c2c1COC(C)(C)C2	-1%	1	1%	14µM*	-3%	-3%
CCOc1ccc(C(N)=O)cc1OC	-1%	2	0%	28µM*	-3%	-25%
COc1ccc(C(=O)Nc2cccc3c2CCCC3)cc1	14%	-2	.	-8%	9%	-3%
Cc1cccc(C)c1Nc1c(-c2ccccc2F)nc2cccc(C)n12	-1%	.	0%	32µM*	.	.
CN1CCN(c2cc(N3CCN(C(=O)c4ccco4)CC3)c3c4c(onc24)-c2ccccc2C3=O)CC1	1%	?	.	1%	?	?
Cc1ccc(NC(=O)C(OC(=O)c2cc(C)oc2C)c2ccccc2)cc1 (stereo unspecified)	14%	1	0%	-1%	4%	20%
N#Cc1c(N)nc2c(c1-c1cccs1)CCCC2	1%	6	0%	-19%	-2%	1%
Fc1cccc(-c2cc3nc4c(c(N5CCC6(CC5)OCCO6)n3n2)CCCC4)c1	.	5	0%	28µM*	10%	2%
Cc1ccc(-c2nc(=Nc3c(C)cc(C)cc3C)sn2-c2ccccc2)cc1	?	.	.	2%	.	.
Cn1nc(/C=C/c2ccccc2)ccc1=O	2%	0	-3%	.	2%	-28%
O=C(NNC(=O)[C@@H]1CCCC[C@@H]1C(=O)O)Nc1ccccc1	1%	1	1%	1%	11%	4%
CN1/C(=C\C(=O)Nc2ccc(Cl)cc2)C(C)(C)c2ccccc21	?	1	1%	.	-1%	?
O=C(NCc1ccccn1)Nc1ccccc1Cl	-1%	-3	.	-2%	?	7%
CCn1c(C(=O)NCc2ccc(F)cc2)cc2oc3ccccc3c21	-1%	.	-3%	4%	.	.
SMILES	PINK1 modulator	Menin-MLL FL inh	Epigenetic reg	ClpP mod	MLL CXXC-DNA inh	Menin-MLL TR inh
CCN(CC)CCCN(Cc1cc2cc(OC)ccc2[nH]c1=O)C(=O)Nc1ccc(F)cc1	-1%	-1	4%	28µM*	7%	-10%
CC(C)CCC[C@@H](C)[C@H]1CC[C@H]2[C@@H]3CC=C4CC(O)CC[C@]4(C)[C@H]3CC[C@]12C (stereo partly specified)	.	-1	.	.	.	-3%
CC(C)n1nc(C(=O)Nc2nnc(SCc3c(Cl)cccc3Cl)s2)c2ccccc2c1=O	5.6µM*	4	1%	-14%	16%	0%
COc1cc(=O)n2c(c1C(=O)NC(C)c1ccco1)CCN(C(=O)c1[nH]c(C)cc1C)CC2 (stereo unspecified)	0%	.	.	.	.	.
CCN1C(=O)C(CC(=O)Nc2ccc(OC)cc2)N(CCc2ccccc2F)C1=S (stereo unspecified)	?	2	0%	?	-5%	.
CC1=C(C(=O)OCC2CCCO2)C(c2ccc(C)cc2)C2=C(CCCC2=O)N1 (stereo unspecified)	2%	1	-1%	.	7%	-3%
O=C(NC1CCCC1)c1cn(C2CCCN(Cc3ccc4c(c3)OCCO4)C2)nn1 (stereo unspecified)	0%	.	.	.	.	.
COc1ccc(-c2cc3ccccc3n2CC(O)CNCCO)cc1 (stereo unspecified)	2%	-5	-1%	11µM*	10%	.
CCS(=O)(=O)Nc1ccc(-c2ccc(NS(=O)(=O)CC)c(OC)c2)cc1OC	1%	2	-1%	11µM*	-14%	0%
Cc1cccn2c(/C=N/OCc3cccc(F)c3)c(-c3ccc(Cl)cc3)nc12	11%	0	4%	22µM*	2%	.
CN(C)CCN=Cc1c(O)n(Cc2ccccc2)c(=O)c2ccccc12	0%	-5	-2%	.	5%	?
COc1cc(OC)cc(-c2nc3ccccc3c(=O)o2)c1	3%	-1	-1%	-29%	3%	19%
Cc1ccc(NC(=O)c2cc3c(-c4ccccc4)nn(-c4ccccc4)c3s2)cc1	-1%	.	1%	18µM*	.	.
CCCCN(CC)C(=O)c1cc2c(=O)n3ccccc3nc2n1C	2%	.	0%	4%	.	.
Cc1nc2ccc(NC(=O)CSc3nnc(C)s3)cc2[nH]1	-2%	1	.	.	-2%	-2%
COCCCNC(=O)c1ccc2nc3ccccc3c(=O)n2c1	-3%[38.3 µM]	-3	0%	16µM*	-3%	5%
CCCC(=O)Nc1cccc(-c2nc3cc(C)c(C)cc3o2)c1	3%	4	-1%	22µM*	4%	21%
CC(C)C(=O)N1CCN(c2nc(-c3ccccc3)c3c(c2C#N)CCCC3)CC1	-7%[38.3 µM]	0	1%	28µM*	9%	-19%
COc1ccc2cc(/C=N/NC(=O)c3ccc(CN(c4ccc(C)c(C)c4)S(C)(=O)=O)cc3)c(Cl)nc2c1	5%	?	22µM*	?	15%	-24%
CCOC(=O)c1c(NC(=O)c2ccco2)sc2c1CCCCC2	?	4	0%	35µM*	-5%	-3%[11.7 µM]
c1ccc(-c2nnc(-c3ccco3)n2-c2ccccc2)cc1	-1%	1	4%	22µM*	4%	-2%
CCN(CC(=O)NCc1ccc(F)cc1)Cc1nc2cc(Cl)ccc2c(=O)[nH]1	0%	10	6%	7.1µM*	14%	17%
CCOC(=O)N1CCN(Cc2ccc3c(c2)CN(C(=O)c2ccc4ncccc4c2)CCO3)CC1	0%	.	.	.	.	.
CC(C)CNC(=O)COc1ccc2c3c(c(=O)oc2c1)CCC3	-3%[38.3 µM]	-2	-2%	25µM*	-18%	-15%
CCc1nc2cc(C(=O)N3CCC[C@H]3CO)cc(NC(=O)c3ccccc3OC)c2n1C	-1%	.	.	.	.	.
Cc1ccc(NC(=O)CCNC(=O)Cn2ccc3ccccc3c2=O)cc1F	6%	-3	.	.	-2%	?

Bioassay records from PubChem BioAssay.
